{
  "source": "PubChem BioAssay (EPA / NIEHS)",
  "note": "Records with an inconclusive call do not appear. Calls of active or inactive are those of the source. The calls were made as follows: active = hit-call score of the fitted dose curve at least 0.9, where 1 is the maximum; inconclusive = response in the unintended direction; inactive = score below 0.9.",
  "data": [
    {"experiment": "STM_H9_OrnCyssISnorm_ratio: Stemina devTOX quickPredict H9 human embryonic stem cell (hESC)-based Assay for Ornithine (ORN):Cystine (CYSS) Ratio (AID 2283714)", "how_it_was_run": "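H9 hESC, 72h, q24h re-dose; last-day media → acetonitrile deproteinization → UPLC-HRMS. ORN:CYSS ratio from isotope-normalized EIC areas, vs 0.1% DMSO; MTX references on each plate.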", "values": [
      {"smiles": "CN(C)c1ccc(N=NS(=O)(=O)O)cc1", "AC50": "20.5 µM (active)"},
      {"smiles": "CNCc1ccc(NC(=O)c2c[nH]c3c2C(=O)CCC3)cc1", "outcome": "inactive"},
      {"smiles": "CC[C@H]1CC[C@H](NCc2cc3c(cc2OC)[C@H]2C[C@H]2C(=O)N3C)[C@H](c2ccccc2)N1", "AC50": "8.66 µM (active)"},
      {"smiles": "O=c1n(CC2CO2)c(=O)n(CC2CO2)c(=O)n1CC1CO1", "note": "(stereo unspecified)", "AC50": "0.295 µM (active)"},
      {"smiles": "CCOC(=O)c1ccc(C2CCC(NC[C@H](O)COc3ccc(O)c(NS(C)(=O)=O)c3)CC2)cc1", "note": "(stereo partly specified)", "AC50": "1.42 µM (active)"},
      {"smiles": "O=c1[nH]c2ccc(S(=O)CCN3CCC(Cc4ccc(F)cc4)CC3)cc2o1", "note": "(stereo unspecified)", "AC50": "5 µM (active)"},
      {"smiles": "O=C1CCC(N2C(=O)c3ccccc3C2=O)C(=O)N1", "note": "(stereo unspecified)", "AC50": "0.121 µM (active)"},
      {"smiles": "Cn1cnc([N+](=O)[O-])c1Sc1ncnc2nc[nH]c12", "AC50": "3.28 µM (active)"},
      {"smiles": "CC(C)CC(C)(O)C#CC(C)(O)CC(C)C", "note": "(stereo unspecified)", "AC50": "63.2 µM (active)"},
      {"smiles": "NC(=O)NO", "AC50": "392 µM (active)"},
      {"smiles": "CCN(C(=O)c1cc(C)cc(OC[C@H](C)Nc2ccncc2)c1)C(C)C", "AC50": "7 µM (active)"}
    ]}
  ]
}
